# Measurements published in PubChem BioAssay (NCI).
# This is part of a sample that, as a whole, favours compounds with a hit. Of some 83,000 tested, about 20% had one in any assay.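 Single-dose data. Exposure time 48 hours. Values below 10 considered active.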 A number with no mark means an inactive call. Active and inactive are the calls of the source.
# What was measured:
# Assay in all cases: NCI-60 one-dose screen, 48 h (100 = growth as untreated, 0 = no growth, -100 = all killed)
# Conditions in all cases: 10 µM unless noted
# [1] = test system: NCI-H23 lung
# [2] = test system: NCI-H226 lung
# [3] = test system: NCI-H322M lung
# [4] = test system: HOP-62 NSCLC
# [5] = test system: NCI-H460 lung
# [6] = test system: HOP-92 NSCLC
# [7] = test system: NCI-H522 lung
# [8] = test system: A549/ATCC NSCLC
# [9] = test system: 786-0 renal
# [10] = test system: COLO 205 colon
# [11] = test system: DU-145 prostate
# [12] = test system: K-562 leukemia
# [13] = test system: MALME-3M melanoma
# [14] = test system: MDA-MB-231 breast
# [15] = test system: RXF 393 renal
# [16] = test system: SF-268 CNS
# [17] = test system: SF-295 CNS
# [18] = test system: SF-539 CNS
# [19] = test system: UACC-257 melanoma
# [20] = test system: M14 melanoma
SMILES,growth [1],growth [2],growth [3],growth [4],growth [5],growth [6],growth [7],growth [8],growth [9],growth [10],growth [11],growth [12],growth [13],growth [14],growth [15],growth [16],growth [17],growth [18],growth [19],growth [20]
OCc1ccc(N2CCc3cccc(F)c3C2)cc1Cl,84.7% [0.1 µM],-6.37% [0.1 µM] (active),106% [0.1 µM],44.7% [0.1 µM],31% [0.1 µM],82.3% [0.1 µM],80.6% [0.1 µM],62.9% [0.1 µM],66.4% [0.1 µM],24.9% [0.1 µM],100% [0.1 µM],38.5% [0.1 µM],104% [0.1 µM],107% [0.1 µM],103% [0.1 µM],105% [0.1 µM],52.7% [0.1 µM],110% [0.1 µM],-14.3% [0.1 µM] (active),111% [0.1 µM]
CSc1ccc(-c2n[nH]nc2-c2cc3ccccc3s2)cc1,61.5%,86%,73.9%,39.2%,21%,70.3%,8.98% (active),35%,54.7%,77.8%,74.3%,15.1%,69.4%,41.5%,75.5%,54.3%,49.9%,50.2%,58.4%,16%
O=C(Cc1ccccc1Nc1c(Cl)cccc1Cl)NN1C(=O)/C(=C/c2ccc(Br)cc2)SC1=S,97.5%,95.6%,98.7%,104%,104%,103%,93.9%,99.5%,98.9%,105%,109%,100%,100%,103%,111%,96.8%,101%,93.6%,103%,103%
C#CCOc1ccc2ncnc(NCc3cccc(NC(=O)CCl)c3)c2c1,36.6% [8.25 µM],25.3% [8.25 µM],82.3% [8.25 µM],0.209% [8.25 µM] (active),28.2% [8.25 µM],54.4% [8.25 µM],-62.8% [8.25 µM] (active),50.4% [8.25 µM],39.2% [8.25 µM],54% [8.25 µM],77.9% [8.25 µM],11.7% [8.25 µM],57.4% [8.25 µM],45.3% [8.25 µM],42.3% [8.25 µM],41.9% [8.25 µM],93.9% [8.25 µM],49.5% [8.25 µM],63.8% [8.25 µM],51.3% [8.25 µM]
CCN(CC)c1ccc(/C=N\NC(=O)/C=C/C=C/c2ccc3c(c2)OCO3)c(O)c1,49.7%,49.5%,31.2%,28.5%,19.8%,48.4%,12.5%,53.3%,47.2%,39.9%,53.2%,17.6%,56.5%,43.2%,72.6%,33.7%,41.7%,22.7%,24.2%,36.4%
O=S(=O)(Nc1ccc(Cl)c(F)c1)c1ccc(-c2cnc(C3CC3)o2)cc1,25.2%,58.6%,39.7%,32.5%,13.5%,42%,-15.8% (active),30.1%,42.6%,1.76% (active),16.6%,12.3%,35.3%,37.8%,-7.66% (active),52.1%,10.3%,-15.5% (active),52.9%,19.5%
Cn1cc(-c2nonc2-c2c[nH]c3ccc(F)cc23)c2cccnc21,80.7%,57.3%,88.1%,78.9%,93.9%,70.6%,70.2%,80.4%,98.1%,96.5%,96%,58%,93.4%,78.4%,72.8%,78.3%,78.9%,88.7%,89.9%,90.3%
C#CCOc1ccc2ncnc(Nc3cccc(CNC(=O)CCl)c3)c2c1,44.5% [8.25 µM],27.7% [8.25 µM],71.3% [8.25 µM],13.1% [8.25 µM],61.3% [8.25 µM],54% [8.25 µM],-47.7% [8.25 µM] (active),53.3% [8.25 µM],25.7% [8.25 µM],68.2% [8.25 µM],57.9% [8.25 µM],29.5% [8.25 µM],68.8% [8.25 µM],53.4% [8.25 µM],14% [8.25 µM],39.7% [8.25 µM],92% [8.25 µM],54.8% [8.25 µM],58.7% [8.25 µM],61.7% [8.25 µM]
COc1cc(-c2nc3ccccc3[nH]2)ccc1OCc1nnc(-c2ccc(CC(C)C)cc2)o1,91.1%,87.7%,93.8%,93.4%,98.8%,79.7%,93.5%,84.2%,93.7%,101%,94%,76%,89.9%,93.4%,71.2%,99.9%,99.3%,105%,104%,98.3%
CCOC(=O)c1c(CN2CCN(C)CC2)nc2ccc(Cl)cc2c1-c1ccccc1,74.7%,103%,108%,70.8%,59.5%,30.8%,65.8%,67.2%,57.5%,97%,85.7%,11.7%,38.6%,70.7%,42.9%,77.9%,28.8%,61.9%,-38% (active),-24.5% (active)
CCOC(=O)n1cc(-c2nonc2-c2cn(C)c3ncccc23)c2cc(F)ccc21,76%,57.8%,85.8%,89.8%,92.1%,58.8%,72%,70.1%,81.3%,96%,91.1%,61.2%,84.4%,68.2%,78.3%,74.2%,76%,77.9%,91.2%,93.8%
C[n+]1ccccc1/C=C/c1ccc2cccc(O)c2n1,103%,86.8%,136%,91.1%,102%,106%,99.8%,9.6% (active),104%,63.3%,102%,102%,146%,93.3%,48.4%,97.1%,109%,109%,97.5%,103%
CCCCn1c(-c2ccc(C(=O)O/N=C(\N)c3ccc4ccccc4c3)cc2)nc(-c2ccccc2)c1-c1ccccc1,65%,61.7%,80.8%,91.5%,26.3%,77.6%,71.7%,42%,77.8%,90.8%,65.3%,11.9%,93.4%,70%,58.2%,48.9%,81%,81.3%,98.3%,82.6%
CCOC(=O)c1c(C)oc2ncnc(N3CCN(C(=O)COc4ccc(SC)cc4)CC3)c12,93.9%,83.3%,99.3%,86.4%,98.7%,78.9%,74.9%,90.2%,95.8%,98%,99.6%,82.4%,105%,88.6%,99.7%,92.7%,88.2%,93.5%,95%,97.9%
CSc1nc(NCc2ccccc2)c(C#N)c(-c2cccc([N+](=O)[O-])c2)n1,93.7%,94.5%,95.7%,89.2%,97%,77.7%,85.4%,88.4%,96.6%,110%,103%,90.7%,113%,82.7%,102%,94.3%,98.9%,104%,109%,98%
